Measured values as given in PubChem BioAssay AID2075 (NMMLSC, 2009).
Active and inactive are the calls of the source. The rule behind the calls is not given here.

molecular target: Apoptosis regulator Bcl-2 (Homo sapiens) (UniProt P10415); assay: Bcl-2 Bim peptide interaction hit potency – biochemical, dose response, multiplexed HTS hits, confirmation (AID 2075); details: bead-based flow cytometry, Bim peptide-Bcl-2 binding; series mostly up to 100 µM
Sequence (P10415 whole entry, looked up): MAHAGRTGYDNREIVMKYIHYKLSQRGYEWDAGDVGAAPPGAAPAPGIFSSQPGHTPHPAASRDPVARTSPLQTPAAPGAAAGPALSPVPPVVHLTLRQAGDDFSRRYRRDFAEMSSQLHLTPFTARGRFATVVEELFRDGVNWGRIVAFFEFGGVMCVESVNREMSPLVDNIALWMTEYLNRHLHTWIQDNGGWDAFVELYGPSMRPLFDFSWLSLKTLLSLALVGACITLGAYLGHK

outcome, inactive:
Cc1ccc(-c2cc(-c3ccc(F)cc3)c(C#N)c(N)n2)o1
O=C1c2ccccc2C(=O)N1CN(C(=O)COc1ccc(Cl)cc1Cl)c1cccc(F)c1
O=c1c2c(n3nnnc3n1Cc1ccccc1)-c1ccccc1CC21CCCC1
O=C1/C(=C\c2ccco2)NC(=S)N1c1ccccc1
CCN(CC)c1ccc(NC(=O)c2ccccc2F)cc1S(=O)(=O)Nc1ccccc1OC
CNC1CCC(Br)CC(C(=O)/C=C/c2cccc(OC)c2OC)C1=O (configuration not stated)
CNC(CC(=O)c1ccc([N+](=O)[O-])cc1)C(Cl)(Cl)Cl (configuration not stated)
O=C(/C=C/c1ccc(-c2ccccc2[N+](=O)[O-])o1)c1ccccc1
CCOc1ccccc1CNc1ccc(O)cc1
Cc1ccc(-c2cc(C(=O)Nc3nccs3)c3ccccc3n2)o1
Cc1ccc(-c2cc(-c3ccc(C)o3)nc(N)c2C#N)cc1
Cc1cc(-c2cc(-c3ccc(Cl)cc3)nc(N)c2C#N)co1
CCN(CC)c1ccc(NC(=O)COc2ccccc2C)cc1S(=O)(=O)Nc1ccccc1OC
COc1ccc(N2C(=O)C(Cl)=C(Oc3cccc(OC)c3)C2=O)cc1
COc1ccccc1-n1c(-c2ccccc2)c[nH]c1=S
Oc1ccc(NCc2ccccc2OCc2ccccc2)cc1
COc1cc(CNc2ccc3[nH]c(=O)[nH]c3c2)cc(Br)c1OCC(=O)NC(C)(C)C
CC(=O)Nc1ccc(-n2cc(-c3ccccc3)[nH]c2=S)cc1
O=C1C(Cl)=C(N2CCN(c3ccccc3[N+](=O)[O-])CC2)C(=O)c2ccccc21
O=C(Nc1nnc(COc2ccc(Cl)cc2)s1)c1ccco1
C=CS(=O)(=O)c1sc(Cl)c(N2CCOCC2)c1[N+](=O)[O-]
COc1cc(N=C2SSNC2Cl)c(OC)cc1Cl (configuration not stated)
CCN1C(=O)/C(=C\C=C2/C=CC=CN2CC)SC1=S
Cc1nnc(Sc2cc(NCCO)c([N+](=O)[O-])c3nonc23)s1
S=c1[nH]cc(-c2ccccc2)n1-c1ccccc1
CCN(CC)c1ccc(NC(=O)c2ccccc2Br)cc1S(=O)(=O)Nc1ccccc1OC
COc1ccc(N2C(=O)C(Cl)=C(NC3C(=O)N(c4ccccc4)N(C)C3C)C2=O)cc1 (configuration not stated)
